The results in this text go back to PubChem BioAssay AID651871 (Sanford-Burnham Center for Chemical Genomics, 2012).

SMILES strings stand for the structures. “And” between values parts separate entries of the source, which are not always exact repeats. Identical values can stand only once.

The experiment deals with H9c2. As to the kind of experiment: protection of cardiomyocytes from stress damage, SAR follow-up, cell-based, panel, H9c2 and HL-1, ATP luminescence, set 2 (AID 651871).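 Note: cells exposed to stressor for 2 h before ATP readout; reference of the scale not given here.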 As to conditions: H9c2/HL-1 cardiomyocytes, 2-deoxyglucose stress, with 2-deoxyglucose, run 4, at 79 µM (top of the series).
As to `COc1ccc2nc(-c3cc(OC)c(OC)c(OC)c3)cc(C(=O)NCC(=O)Nc3ccc(C(C)=O)cc3)c2c1`, the activity (protection/inhibition) is 80.7%.

For `CCOC(=O)c1cccc(NC(=O)CNC(=O)c2cc(-c3cc(OC)c(OC)c(OC)c3)nc3ccccc23)c1`, the activity (protection/inhibition) was 87.2%.

On to `COc1ccc2c(c1OC)C(=O)N1c3ccccc3C(=O)N(Cc3cccc(Cl)c3Cl)C21` (stereo not drawn), for which the activity (protection/inhibition) is 57.7% and -8.42%.
